Measured values as given in PubChem BioAssay (Tox21).
Unmarked numbers belong to inactive results. Inconclusive results are not listed. A call without a number means that no potency is given here. Calls of active or inactive are those of the source. Unless noted, calls come from the whole dose curve; as a rule, active = well fitted curve in the direction sought with a large enough effect in the repeat runs; inconclusive = weak or mixed curves; inactive = no such curve, though single readings can be large; an effect the other way counts as inactive or inconclusive.

Experiments:
[1] = qHTS assay to identify small molecule agonists of H2AX (AID 1224845; active = well fitted activation curve with a large enough effect in the signal ratio in the repeat runs, not every such curve was filed as active; the % refers to the signal ratio)
Procedure, shortened: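 Wild-type CHO-K1 cells plated overnight, then exposed 3 hr at 37C to compounds at 15 concentrations (0.76% DMSO). Lysed, then HTRF anti-pH2AX(S139)-cryptate/anti-H2AX-d2 detection after 24 hr at room temperature; emissions 665 and 620 nm.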

[2] = qHTS assay to identify small molecule agonists of the hypoxia (HIF-1) signaling pathway (AID 1224846; active = well fitted activation curve with a large enough effect in the signal ratio in the repeat runs, not every such curve was filed as active; the % refers to the signal ratio)
Procedure, shortened: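 ME-180 HRE-bla reporter cells; compounds in DMSO, 17 h at 37C; read-out beta-lactamase via CCF4-AM FRET.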

[3] = qHTS assay to identify small molecule agonists of H2AX - cell viability counter screen (AID 1224847; calls by dose curve; note: nearly all actives have a fitted effect of over 30% in size; note: potency is the fitted concentration of half-maximal effect; for activity change, negative = cytotoxicity: top concentration of the series differs between compounds)
Procedure, shortened: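 After overnight plating of 1000 CHO-K1 cells per well, a 15-concentration compound series was applied for 3 hr at 37C. Luminescence from CellTiter-Glo, read following 30 min at room temperature, reflected cell viability.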

[4] = qHTS assay to identify small molecule antagonists of the estrogen related receptor (ERR) signaling pathway from Tox21 library (AID 1224848); note: nearly all actives have a fitted effect of over 50% in size; note: potency is the fitted concentration of half-maximal effect
Procedure, shortened: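 Tox21 10K compounds in DMSO tested for ERR pathway antagonism in NTP's ERR cell line; 18 h, 37 C exposure; ONE-Glo luminescence.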

[5] = qHTS assay to identify small molecule agonists of the estrogen related receptor (ERR) signaling pathway from Tox21 library (AID 1224849; calls by dose curve; note: nearly all actives have a fitted effect of over 15% in size); details: ERR reporter cell line, ONE-Glo luciferase, 18 h
Procedure, shortened: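 Luciferase activity in ERR pathway reporter cells served as the agonist readout; exposure lasted 18 h at 37 C, with ONE-Glo detection after 30 min at room temperature.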

[6] = qHTS RealTime-Glo MT Cell Viability Assay in HepG2 cells - 24 hour (AID 1224867); note: nearly all actives have a fitted effect of over 50% in size
Procedure, shortened: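 Cell number in HepG2 cultures estimated from NanoLuc luminescence generated by metabolic reduction of a prosubstrate by living cells. The homogeneous, nonlytic format allowed repeated reads at 0, 8, 16, 24, 32 and 40 h of compound exposure.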

[7] = qHTS RealTime-Glo MT Cell Viability Assay in HEK293 cells - 32 hour (AID 1224868); note: nearly all actives have a fitted effect of over 50% in size; note: potency is the fitted concentration of half-maximal effect; for activity change, negative = cytotoxic: top concentration of the series differs between compounds
Procedure, shortened: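 Homogeneous bioluminescent viability format in HEK293 cells (600 cells/well). Following 5 h at 37 C/5% CO2, 23 nL compound was pintooled; the signal was measured repeatedly during 40 h incubation.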

[8] = A CellTox Green Cytotoxicity Assay to monitor cytotoxicity in HEK293 cells - 0 hour (AID 1224869); note: nearly all actives have a fitted effect of over 50% in size
Procedure, shortened: (§1)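 Real-time, in one plate: 600 HEK293 cells/well with dead-cell DNA dye, pinned compound after 5 h, 37 C incubation over 40 h; viable cells give no appreciable fluorescence.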

[9] = qHTS RealTime-Glo MT Cell Viability Assay in HepG2 cells - 40 hour (AID 1224870); note: nearly all actives have a fitted effect of over 50% in size
Procedure, shortened: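 HepG2 cells mixed with RealTime-Glo MT reagents (NanoLuc plus cell-permeant prosubstrate) were seeded at 600 cells/well, incubated 5 h at 37 C/5% CO2, then pinned with compounds in DMSO; nonlytic luminescence tracked viability during 40 h treatment.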

[10] = A CellTox Green Cytotoxicity Assay to monitor cytotoxicity in HEK293 cells - 40 hour (AID 1224871); note: nearly all actives have a fitted effect of over 45% in size; note: potency is the fitted concentration of half-maximal effect
Procedure, shortened: as §1

## CCCCCc1ccc(Cl)cc1
[1]
  Potency: inactive
[2]
  Potency: inactive
[3]
  Potency: inactive
[4]
  Potency: inactive
[5]; at 92.4 µM (top of the series)
  activity change, positive = activation: -14.2%
[6]
  Potency: inactive
[7]
  Potency: 15.5 µM (active)
[8]
  Potency: inactive
[9]
  Potency: inactive
[10]
  Potency: inactive

## OC[C@@H](O)[C@@H](O)CO
[1]
  Potency: inactive
[2]
  Potency: inactive
[3]
  Potency: inactive
[4]
  Potency: inactive
[5]; at 92.4 µM (top of the series)
  activity change, positive = activation: 4.53%
[6]
  Potency: inactive
[7]
  Potency: inactive
[9]
  Potency: inactive
[10]
  Potency: inactive

## CCCCCCOC(=O)C(C)CC (stereo unspecified)
[1]
  Potency: inactive
[2]
  Potency: inactive
[3]
  Potency: inactive
[4]
  Potency: inactive
[5]; at 92.4 µM (top of the series)
  activity change, positive = activation: 0.0288%
[6]
  Potency: inactive
[7]
  Potency: inactive
[8]
  Potency: inactive
[9]
  Potency: inactive
[10]
  Potency: inactive

## CCCCCCCC
[1]
  Potency: inactive
[2]
  Potency: inactive
[3]
  Potency: inactive
[4]
  Potency: inactive
[5]; at 92.4 µM (top of the series)
  activity change, positive = activation: 4.82%
[6]
  Potency: inactive
[8]
  Potency: inactive
[9]
  Potency: inactive
[10]
  Potency: inactive

## O=C(O)CCN(C1(C(=O)NO)CCCC1)S(=O)(=O)c1ccc(Oc2ccc(F)cc2)cc1
[1]
  Potency: inactive
[2]
  Potency: inactive
[3]
  Potency: inactive
[4]
  Potency: inactive
[5]; at 92.4 µM (top of the series)
  activity change, positive = activation: 4.9%
[6]
  Potency: inactive
[7]
  Potency: inactive
[8]
  Potency: inactive
[9]
  Potency: inactive
[10]
  Potency: inactive

## CNc1ccc([N+](=O)[O-])cc1
[1]
  Potency: inactive
[2]
  Potency: inactive
[3]
  Potency: inactive
[4]
  Potency: inactive
[5]; at 92.4 µM (top of the series)
  activity change, positive = activation: 0.163%
[6]
  Potency: inactive
[8]
  Potency: inactive
[9]
  Potency: inactive
[10]
  Potency: inactive

## Cc1cccc2cccnc12
[1]
  Potency: inactive
[2]
  Potency: inactive
[3]
  Potency: inactive
[4]
  Potency: inactive
[5]; at 92.4 µM (top of the series)
  activity change, positive = activation: 0.0767%
[6]
  Potency: inactive
[7]
  Potency: inactive
[8]
  Potency: inactive
[9]
  Potency: inactive
[10]
  Potency: inactive

## CC(C)Cn1cnc2c(N)nc3ccccc3c21
[1]
  activation (H2AX phosphorylation): -2.05% [at 31.6 µM]
[2]
  activation: 0.447% [at 15.8 µM]
[3]
  activity change, negative = cytotoxicity: 1.2% [at 31.6 µM]
[4]
  activity, negative = inhibition: -22% [at 19 µM]
[5]; at 19 µM (top of the series)
  activity change, positive = activation: -11.2%
[6]
  activity change, negative = cytotoxicity: 0.631% [at 15.8 µM]
[8]
  cytotoxicity: 4.66% [at 15.8 µM]
[9]
  activity change, negative = cytotoxic: 1.75% [at 15.8 µM]
[10]
  cytotoxicity increase: 1.7% [at 15.8 µM]

## Cc1cc(-c2ccc(N=Nc3cc(S(=O)(=O)O)c4ccccc4c3N)c(C)c2)ccc1N=Nc1cc(S(=O)(=O)O)c2ccccc2c1N
[1]
  Potency: inactive
[2]
  Potency: inactive
[3]
  Potency: 80.4 µM (active)
[4]
  Potency: 5.48 µM (active)
[5]; at 92.4 µM (top of the series)
  activity change, positive = activation: -50.3%
[6]
  Potency: inactive
[7]
  Potency: 2.2 µM (active)
[9]
  Potency: inactive
[10]
  Potency: 49.2 µM (active)

## CCc1ccc(Br)cc1
[1]
  Potency: inactive
[2]
  Potency: inactive
[3]
  Potency: inactive
[4]
  Potency: inactive
[5]; at 92.4 µM (top of the series)
  activity change, positive = activation: 5.1%
[6]
  Potency: inactive
[7]
  Potency: inactive
[8]
  Potency: inactive
[9]
  Potency: inactive
[10]
  Potency: inactive

## Cc1ccc(C(=O)O)cc1
[1]
  Potency: inactive
[2]
  Potency: inactive
[3]
  Potency: inactive
[4]
  Potency: inactive
[5]; at 92.4 µM (top of the series)
  activity change, positive = activation: -0.305%
[6]
  Potency: inactive
[7]
  Potency: inactive
[8]
  Potency: inactive
[9]
  Potency: inactive
[10]
  Potency: inactive

## OCC(F)(F)F
[1]
  Potency: inactive
[2]
  Potency: inactive
[3]
  Potency: inactive
[4]
  Potency: inactive
[5]; at 92.4 µM (top of the series)
  activity change, positive = activation: -0.31%
[6]
  Potency: inactive
[7]
  Potency: inactive
[8]
  Potency: inactive
[9]
  Potency: inactive
[10]
  Potency: inactive

## COc1cc(C)ccc1O
[1]
  Potency: inactive
[2]
  Potency: inactive
[3]
  Potency: inactive
[4]
  Potency: inactive
[5]; at 92.4 µM (top of the series)
  activity change, positive = activation: 5.96%
[6]
  Potency: inactive
[7]
  Potency: inactive
[8]
  Potency: inactive
[9]
  Potency: inactive
[10]
  Potency: inactive

## Cc1cccc(C(=O)O)c1O
[1]
  Potency: inactive
[2]
  Potency: inactive
[3]
  Potency: inactive
[4]
  Potency: inactive
[5]; at 42.5 µM (top of the series)
  activity change, positive = activation: 0.112%
[6]
  Potency: inactive
[7]
  Potency: inactive
[8]
  Potency: inactive
[9]
  Potency: inactive
[10]
  Potency: inactive

## Nc1nc(-c2ccccc2)cs1
[1]
  Potency: inactive
[2]
  Potency: inactive
[3]
  Potency: inactive
[4]
  Potency: inactive
[5]; at 92.4 µM (top of the series)
  activity change, positive = activation: 41.7% (active)
[6]
  Potency: inactive
[7]
  Potency: inactive
[8]
  Potency: inactive
[9]
  Potency: inactive
[10]
  Potency: inactive

## C1CCC(SSC2CCCCC2)CC1
[1]
  Potency: inactive
[2]
  Potency: inactive
[3]
  Potency: inactive
[4]
  Potency: inactive
[5]; at 92.4 µM (top of the series)
  activity change, positive = activation: 5.57%
[6]
  Potency: inactive
[7]
  Potency: inactive
[8]
  Potency: inactive
[9]
  Potency: inactive
[10]
  Potency: inactive

## Cc1c(F)c(N2CCNC(C)C2)cc2c1c(=O)c(C(=O)O)cn2C1CC1 (stereo unspecified)
[1]
  Potency: inactive
[2]
  Potency: inactive
[3]
  Potency: inactive
[4]
  Potency: inactive
[5]; at 42.5 µM (top of the series)
  activity change, positive = activation: 9.53%
[6]
  Potency: inactive
[7]
  Potency: inactive
[9]
  Potency: inactive
[10]
  Potency: inactive

## CC(C)(C)C1CCC(=O)CC1
[1]
  Potency: inactive
[2]
  Potency: inactive
[3]
  Potency: inactive
[4]
  Potency: inactive
[5]; at 92.4 µM (top of the series)
  activity change, positive = activation: -0.544%
[6]
  Potency: inactive
[7]
  Potency: inactive
[9]
  Potency: inactive
[10]
  Potency: inactive

## S=c1nccc[nH]1
[1]
  Potency: inactive
[2]
  Potency: inactive
[3]
  Potency: inactive
[4]
  Potency: inactive
[5]; at 92.4 µM (top of the series)
  activity change, positive = activation: -6.52%
[6]
  Potency: inactive
[7]
  Potency: inactive
[8]
  Potency: inactive
[9]
  Potency: inactive
[10]
  Potency: inactive

## CC/C=C\CCCCCO
[1]
  Potency: inactive
[2]
  Potency: inactive
[3]
  Potency: inactive
[4]
  Potency: inactive
[5]; at 92.4 µM (top of the series)
  activity change, positive = activation: 4.13%
[6]
  Potency: inactive
[7]
  Potency: inactive
[9]
  Potency: inactive
[10]
  Potency: inactive

## Sc1nc2ccccc2s1
[1]
  Potency: inactive
[2]
  Potency: inactive
[3]
  Potency: inactive
[4]
  Potency: inactive
[5]; at 92.4 µM (top of the series)
  activity change, positive = activation: 0.0626%
[6]
  Potency: inactive
[7]
  Potency: inactive
[8]
  Potency: inactive
[9]
  Potency: inactive

## Cc1nc(-c2ccc(Cl)cc2)oc1COC(C)(C)C(=O)O
[1]
  Potency: inactive
[2]
  Potency: inactive
[3]
  Potency: inactive
[4]
  Potency: inactive
[5]; at 42.5 µM (top of the series)
  activity change, positive = activation: 0.637%
[6]
  Potency: inactive
[7]
  Potency: inactive
[8]
  Potency: inactive
[9]
  Potency: inactive
[10]
  Potency: inactive
